Counter-ions that a name gives are not always drawn.

For this test, the system named is K562. In words: cell viability relative to vehicle control; higher = less cytotoxic. The note with it: 10 µM; SRSF2 genotype: SRSF2 wt/wt. The method in brief: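 Four leukaemia lines, as CRISPR-edited mutant clones and isogenic wild-type clones, were tested against Selleck bioactive, kinase and epigenetic probe libraries after removal of identity-inconsistent compounds. Cells were exposed to a single 10 µM dose for 48 h, and CellTiter-Glo luminescence was then read. Viability was calculated relative to the on-plate vehicle control.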
A word on the cell viability: it is a read-out of living cells in per cent, often relative to untreated cells. For the compound `CC#CC(=O)Nc1ccc2ncnc(Nc3cccc(Br)c3)c2c1`, the cell viability was 20.9%.

For the compound `Cc1cccc(C#Cc2ccccc2)n1`, the cell viability was 104%.

For the compound `CO/N=C(\C(=O)N[C@@H]1C(=O)N2C(C(=O)O)=C(CSc3nnnn3C)CS[C@H]12)c1csc(N)n1` [Cefmenoxime hydrochloride], the cell viability stood at 100%.

For `CC1(C)CC(=O)c2c(C(F)(F)F)nn(-c3ccc(C(N)=O)c(N[C@H]4CC[C@H](O)CC4)c3)c2C1`, the cell viability is 27.1%.

As to `CC1(C)C=Cc2c(ccc3c2OC[C@@H](c2ccc(O)cc2O)C3)O1` [Glabridin], the cell viability came to 76.9%.

`COc1cccc(-c2cc(NCc3ccc4c(c3)OCO4)nc(N)n2)c1` [Wnt agonist 1]: the cell viability stood at 26.2%.

As for `CNC1CCC(N(Cc2cccc(-c3ccncc3)c2)C(=O)c2sc3ccccc3c2Cl)CC1` (centres undefined) [Smoothened Agonist (SAG) HCl], the cell viability came to 29.8%.

As for `NCCCCCNCC12CC3CC(CC(C3)C1)C2` [IEM 1754 dihydrobroMide], the cell viability came to 95%.

For the compound `NC(=S)c1ccncc1` [Thioisonicotinamide], the cell viability was determined as 98.9%.

Turning to `C[C@@]1(F)[C@H](O)[C@@H](CO)O[C@H]1n1ccc(=O)[nH]c1=O` [2'-deoxy-2'-fluoro-2'-C-methyluridine], the cell viability is 89.8%.

As to `Nc1cccc2c1CN(C1CCC(=O)NC1=O)C2=O` (centres undefined) [Lenalidomide (CC-5013)], the cell viability came out at 94.8%.

Consider `Cc1ccccc1N1C(=O)c2cc(S(N)(=O)=O)c(Cl)cc2NC1C` (centres undefined) [Metolazone (Zaroxolyn)], for which the cell viability was determined as 96.7%.

Regarding `CCC/C=C1\OC(=O)C2=C1CCC=C2` [Ligustilide], the cell viability is 85.5%.

On to `OC[C@@H](O)[C@@H](O)[C@H](O)[C@H](O)CO` [D-Mannitol (Osmitrol)], for which the cell viability turned out to be 106%.

The record behind these values is the supplement of paper PMC10981050.
